Source: PubChem
A selection: hits, their analogues and other compounds. The true share with any hit is near 4.7%.
D3 ag: activates the human D3 dopamine receptor; P35462; D3R DiscoveRx beta-arrestin cells, luminescence, 90 min; max activation, %; 0.58% of 410,000 active; in the data active = max activation above about 30%; also: 0% is about no effect
Target sequence (P35462 whole entry, looked up): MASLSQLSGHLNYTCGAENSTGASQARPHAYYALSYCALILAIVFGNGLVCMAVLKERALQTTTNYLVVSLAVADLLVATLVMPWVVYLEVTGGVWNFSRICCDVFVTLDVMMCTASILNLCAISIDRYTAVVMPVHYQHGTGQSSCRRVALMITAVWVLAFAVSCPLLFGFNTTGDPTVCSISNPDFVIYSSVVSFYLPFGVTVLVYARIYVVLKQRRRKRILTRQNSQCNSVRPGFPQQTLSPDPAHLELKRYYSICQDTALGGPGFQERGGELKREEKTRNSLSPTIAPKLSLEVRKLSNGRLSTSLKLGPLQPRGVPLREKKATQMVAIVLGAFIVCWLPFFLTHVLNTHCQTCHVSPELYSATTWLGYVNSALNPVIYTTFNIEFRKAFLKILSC
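Cells at 1500/well, incubated overnight, then treated with pinned compounds (dopamine as control) for 90 min at 37 degrees C. DiscoveRx reagent added for 30 - 60 minutes at room temperature; luminescence read.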
DRD3 antagonist: blocks the human D3 dopamine receptor. D3R cells, DiscoveRx beta-arrestin luminescence, antagonist mode; stronger effect = lower value. max response, negative = inhibition, %. 2.5% of 360,000 active; in the data active = max response below about -50%; inconclusive = no clear call, values can overlap the other calls; also: % is scaled to controls: 0 for no effect and ±100 for the full control effect
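Cells plated overnight at 1500 cells/well, then exposed to library compounds with dopamine controls for 90 minutes at 37 degrees C. DiscoveRx reagent added for 30–60 minutes at room temperature; luminescence read, quantitative HTS format.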
HepG2 tox: counter-screen for TGF-b inhibitors: cytotoxicity in HepG2 cells. Potency, µM (highest dose often 46.1 µM), for inactives: at the highest dose activity change, negative = cytotoxicity, actives largely listed as cytotoxic. 0.76% of 410,000 active. AID 588856. HepG2 CAGA-GFP viability, ATP luminescence, 18 h; also: potency is read from the fitted curve at half-maximal effect
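CellTiter-Glo luminescence gave cytotoxicity after 18 hours at 37 degrees C. The cells were HepG2 CAGA-GFP in 1% FBS DMEM, stimulated with 500 pg/mL TGF-beta after compound addition. %Activity was normalised to no-cell wells (complete cell-killing) and DMSO (no toxicity), and curves were fitted and classified.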
ATXN2 expr inh: reduces ATXN2 reporter expression in HEK-293 cells; HEK-293 ATXN2-luciferase reporter, luminescence, 24 h; Potency, µM (top dose mostly 57 µM), inactives show at the top dose activity change, negative = inhibition, most hits filed as inhibitors; 0.72% of 360,000 active; AID 1745845; also: potency is read from the fitted curve at half-maximal effect; % is scaled to controls: 0 for no effect and ±100 for the full control effect; nearly all actives have a fitted effect of over 55% in size
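ATXN2-luciferase reporter cells (luciferase flanked by upstream and downstream ATXN2 gene portions) were treated 24 h at 37 °C with compounds at up to 57 uM. SteadyGlo luminescence gave expression; GF-AFC fluorescence gave viability.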
ATXN viability: reduces viability in counter-screen for ATXN expression inhibitors; S2 cells (HEK-293 line with an ATXN2-luciferase reporter) viability, CellTiter-Fluor protease fluorescence, 24 h; Potency, µM (titrated, usually from 56.7 µM), hits mostly cytotoxic; 0.49% of 400,000 active; AID 651635; also: potency is read from the fitted curve at half-maximal effect; nearly all actives have a fitted effect of over 40% in size
TGFb SMAD3 inh: inhibitors of TGF-b signaling; HepG2 CAGA-GFP TGF-b/SMAD3 reporter, GFP fluorescence, 18 h; TGF-beta stimulated, 500 pg/mL final; Potency, µM (series often up to 46.1 µM), for the others: top-dose activity, negative = inhibition, actives largely listed as inhibitors; 1.2% of 410,000 active; AID 588855; also: potency is read from the fitted curve at half-maximal effect; % is scaled to controls: 0 for no effect and ±100 for the full control effect; nearly all actives have a fitted effect of over 65% in size
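HEPG2 CAGA-GFP, 1000 cells/well; 2 h settle, 37 C; cpd via pin tool; TGF-b 500 pg/mL final; 18 h, 37 C; GFP imaging ex488/em500-530; %Activity normalised to -TGF-b and +DMSO controls; CRC fit, curve class.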
Numbers without * were called inactive; i = inactive; ? = inconclusive; . = no result given. Unless noted, calls follow the shape of the dose curve; as a rule, active = well fitted curve in the direction sought with a large enough effect; inconclusive = small, poorly fitted or top-dose-only effect, or another doubt; inactive = no such curve, though single readings can be large; an effect the other way counts as inactive or inconclusive.

SMILES	D3 ag	DRD3 antagonist	HepG2 tox	ATXN2 expr inh	ATXN viability	TGFb SMAD3 inh
COc1ccc(OC)c(-c2cc(C(=O)Nc3c(C)nn(Cc4ccc(Cl)cc4)c3C)no2)c1	41*	16	-8%	-30%	i	-3%
Cn1sc2ccccc2c1=O	-7	-15	-111%	28µM*	.	?
COc1cnc(-c2ccccn2)nc1Oc1ccc(Cl)cc1	-5	-73*	-40%	-24%	i	13%
CC(C)c1c(C(=O)NCCN2CCOCC2)cnn1-c1nccc(-c2cccs2)n1	.	.	.	.	i	.
Cn1cccc1-c1cc(C(=O)N/N=C/c2ccc(F)cc2)[nH]n1	-25	-82*	-36%	-23%	i	-8%
CC(C)(C)C1CCc2c(sc(NC(=O)CCC(=O)O)c2C(=O)Nc2ccccc2C(F)(F)F)C1 (stereo unspecified)	1	.	16µM*	.	.	?
COc1cc(OC)nc(C(NC(=O)C2CCN(Cc3ccc(N(C)C)cc3)CC2)c2ccc(F)cc2)n1 (stereo unspecified)	-15	?	-6%	0%	i	-1%
COc1ccccc1-c1noc(-c2ccc(NCCc3ccccc3)c([N+](=O)[O-])c2)n1	1	.	-5%	16%	i	-11%
CC(C)c1c(C(=O)N2CCCCC2c2cccnc2)cnn1-c1nccc(-c2cccs2)n1 (stereo unspecified)	.	.	.	.	i	.
CC(C)c1nnc(NC(=O)c2nc(SCc3ccc(F)cc3)ncc2Cl)s1	1	.	-20%	7%	i	-13%
O=S(=O)(Nc1cccc(S(=O)(=O)N2CCCC2)c1)c1ccc(F)cc1	1	16	-3%	-7%	?	15%
CC(CNC(=O)CCC(=O)N1CCOc2ccc(Cl)cc21)c1ccccc1 (stereo unspecified)	-15	-50*	-7%	-29%	?	-2%
